A selection: hits, their analogues and other compounds. The true share with any hit is near 12%.
PLAP activator = activators of human placental alkaline phosphatase | P05187 | purified PLAP enzyme, luminescent substrate read-out; active compounds read high | activation fold at 20 µM | actives 1.2% (n = 96,000) | AID 696; in the data active means activation fold above about 2
PostGolgi ctrl = growth of the yeast control strain, post-Golgi counter-screen; efflux-deficient yeast background strain, growth absorbance A615, 16 h; inhibition, % at 10 µM; actives 5% (n = 98,000); AID 738
D1 allo mod = allosterically modulates the human D1 dopamine receptor | P21728 | HEK293 D1, CRE-luciferase, dopamine EC30 potentiation; actives deviate in either direction | B-score at 10 µM | actives 5.9% (n = 58,000) | AID 641;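 active means luminescence count or its row- and column-corrected plate score outside the 99.7% band of the plate's sample wells, on either side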
hDAT+cocaine = changed human dopamine transporter uptake under cocaine IC80; AID 449768; LLC-PK1 hDAT cells, [14C]-dopamine uptake with cocaine IC80; actives deviate in either direction; B-score at 10 µM; Q01959; actives 1.3% (n = 110,000);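 active means Z score or B-score, a plate-position-corrected score, falls beyond the plate's 99.7% confidence bounds, in either direction; inactive means both scores lie inside the 99.7% bounds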;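 further: scored against the spread of the other compound wells on the same plate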
Target sequence (Q01959 whole entry, looked up): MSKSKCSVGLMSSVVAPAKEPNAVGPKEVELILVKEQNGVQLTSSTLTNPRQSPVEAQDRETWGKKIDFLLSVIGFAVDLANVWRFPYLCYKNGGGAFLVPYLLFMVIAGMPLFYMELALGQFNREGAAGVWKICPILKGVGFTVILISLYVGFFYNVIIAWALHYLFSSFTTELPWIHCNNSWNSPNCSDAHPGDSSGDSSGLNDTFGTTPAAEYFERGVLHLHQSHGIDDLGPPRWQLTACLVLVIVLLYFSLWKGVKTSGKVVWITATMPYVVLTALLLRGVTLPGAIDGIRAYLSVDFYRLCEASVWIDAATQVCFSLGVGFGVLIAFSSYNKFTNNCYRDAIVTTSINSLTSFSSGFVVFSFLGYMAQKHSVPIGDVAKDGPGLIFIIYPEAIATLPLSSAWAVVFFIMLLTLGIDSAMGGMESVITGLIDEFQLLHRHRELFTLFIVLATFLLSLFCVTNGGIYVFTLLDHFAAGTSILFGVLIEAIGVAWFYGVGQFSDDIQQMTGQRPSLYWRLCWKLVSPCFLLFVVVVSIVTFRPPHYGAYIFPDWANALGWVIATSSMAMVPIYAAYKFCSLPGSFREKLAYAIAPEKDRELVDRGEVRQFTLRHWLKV
Cav3 T inh = blocks human Cav3.2 T-type calcium channel | O95180 | Cav3.2-expressing cells, Fluo-4 calcium fluorescence FDSS; active compounds read low | B-score at 10 µM | actives 4% (n = 100,000) | AID 449739;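 active means single-dose well whose peak fluorescence ratio is a statistical outlier from its plate by either plate-standardised score or position-corrected B-score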
PostGolgi yeast = growth inhibition of a yeast mutant, post-Golgi transport screen; actives 0.9% (n = 98,000); inhibition, % at 10 µM; post-Golgi transport phenotypic cell assay; AID 739;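 further: yeast cells grown in 1536-well plates; yeast grown about 18 h at 30C before absorbance read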
The depositor's hits bear a star; / = no result shown. Unless noted, no stated cut-off is given here; in the data, active means inhibition above about 30%; inactive means the rest.

SMILES | PLAP activator | PostGolgi ctrl | D1 allo mod | hDAT+cocaine | Cav3 T inh | PostGolgi yeast
COc1ccc(C2C(C(=O)NCCN3CCOCC3)c3ccccc3C(=O)N2C2CCCCC2)cc1 (stereo not drawn) | / | -2.3 | -0.0872 | 0.746 | 0.959 | -0.9
Cc1ccc2c(CC(=O)NCc3ccco3)coc2c1C | 1.2 | 4.5 | 0.418 | -0.0198 | -9.36* | 5.4
Cc1c(C(=O)N2CCOCC2)sc2nc(-c3ccccc3)cn12 | 0.9 | 7.1 | -0.477 | / | / | -3.6
COc1ccc(S(=O)(=O)N2CCCC(C(=O)Nc3cccc(C(C)=O)c3)C2)cc1 (stereo not drawn) | 1 | -1.8 | -1.2 | 1.86* | / | 9.4
COc1cc(SC)ccc1C(=O)N1CCCCCC1 | / | 8.3 | -0.729 | 0.682 | -0.143 | 3.4
O=c1c2cnn(-c3ccccc3)c2nc(-c2cccs2)n1-c1ccc(Br)cc1 | / | -2.2 | / | -0.734 | -1.98 | -1.4
O=S(=O)(N1CCCCCC1)N1CCN(S(=O)(=O)N2CCCCC2)CC1 | 1.1 | -2.3 | / | -0.771 | 0.576 | 5.6
CCOc1ccc(S(=O)(=O)NCc2ccco2)cc1 | 1 | 1.2 | / | -0.532 | 0.394 | 6.1
CC1CCCCN1C(=O)Cn1cc(/C=C2/C(=O)Nc3ccccc32)c2ccccc21 (stereo not drawn) | 1.2 | 76.6* | / | 2.3 | 0.23 | 60.8*
O=C(Nc1ccc(Oc2ccccc2)cc1)C1CCN(c2c3c(nc4ncnn24)CCC3)CC1 | 1.1 | 10.2 | / | 0.962 | 0.732 | -1.0
Cc1ccnc(NC(=O)CCC(=O)N(CC(=O)NCc2ccccc2)c2ccc3c(c2)OCO3)c1 | / | / | / | 0.281 | -3.08 | /
Cc1ccc(C(=O)Nc2cc(C)c(OCC(=O)N3CCOCC3)c(C)c2)cc1 | 1.1 | 17.9 | / | 2.26* | 0.559 | 2.5
Cc1ccnc(Nc2nc3ccccc3o2)n1 | 1.9 | 0.6 | -4.44* | 0.0551 | 0.626 | -7.6
CC(=O)N1CCN(c2ccccc2NC(=O)COc2ccc(Cl)cc2Cl)CC1 | 1.1 | 49.5* | 2.16 | -0.0916 | -4.73* | 0.0
CC(=O)C(=Nc1ccccc1Cl)NNc1ccc(Cl)cc1 | / | / | / | -1.22 | -1.76 | /
COc1ccc(-c2c3c(=O)n(C)c(=O)n(C)c3cn2Cc2ccccn2)cc1 | 1.3 | 9.3 | -1.05 | 0.903 | 0.211 | -3.2
O=C(CSc1nc2ccccc2o1)NC(=O)NCc1ccccc1 | 1.2 | 10.6 | / | -0.62 | -6.52* | 5.5
COC(=O)c1ccccc1NC(=O)N1CCN(S(=O)(=O)c2ccc(Cl)cc2)CC1 | 0.8 | 42.7* | / | -0.0194 | -1.52 | 3.1
Cc1[nH]n(-c2ccc([N+](=O)[O-])cc2)c(=O)c1C=NCCN1CCN(C(=O)c2ccccc2)CC1 | 2* | -0.5 | / | 0.473 | 0.136 | 1.3
Cc1cc(NC(=O)NC(=O)c2ccc(F)cc2F)n[nH]1 | 1 | 4.1 | -3.32* | 0.13 | -0.619 | -2.1
CCOC(=O)c1c(C=O)c(C)n(Cc2ccccc2)c1C | 0.9 | 10.5 | / | -0.906 | -1.16 | 0.2
CCC(C(=O)NC1CCCC1)N(Cc1ccco1)C(=O)Cn1nnc(-c2ccc(C)cc2)n1 (stereo not drawn) | 0.9 | 16.1 | 0.193 | 0.285 | -3.67* | -0.8
CCCCCSc1nnc(-c2cc(Br)ccc2N)c(=O)[nH]1 | 1.1 | 11.4 | -0.0211 | -0.328 | -5.03* | 0.8
Cn1c(Cc2cccs2)nnc1SCc1nc2ccccc2[nH]1 | 2* | -2.1 | 0.164 | -0.262 | 1.07 | -5.8
CN(c1ccccc1)S(=O)(=O)c1cccc(NC(=O)Cn2cnc3ccccc3c2=O)c1 | 1 | 13.2 | / | -0.997 | -7.05* | -1.7
SMILES | PLAP activator | PostGolgi ctrl | D1 allo mod | hDAT+cocaine | Cav3 T inh | PostGolgi yeast
CCOc1ccc(Nc2ncnc3c2cnn3Cc2ccccc2)cc1 | 1.1 | 14.4 | / | 1.11 | -2.66 | 8.5
CCSc1nnc(NC(=O)CSc2nc3c(c(=O)n2CC)SC(C)C3)s1 (stereo not drawn) | 1 | -6.0 | 0.446 | / | / | -1.1
CCOC(=O)c1cc2oc(C(c3nnnn3C3CCCCC3)N3CCOCC3)cc2[nH]1 (stereo not drawn) | / | 13.8 | -0.397 | 1.32 | -3.51* | -1.4
O=C(C1CCCN(S(=O)(=O)c2ccccc2)C1)N1CCCc2ccccc21 (stereo not drawn) | / | 35.5* | -0.000407 | 0.627 | -1.14 | -0.6
Nc1nc(CSc2nnc(-c3cccc(F)c3)n2-c2ccccc2)nc(N2CCOCC2)n1 | / | / | -0.0103 | / | / | /
CCOC(=O)Cc1c(C)nc2c(-c3ccc(Cl)cc3)c[nH]n2c1=O | 1 | -1.6 | -0.786 | / | / | 12.4
Cc1c(C(=O)OCC(=O)N2CC(=O)Nc3ccccc32)oc2ccc(Br)cc12 | 0.7 | 1.6 | / | -0.662 | -1.23 | 4.0
Cc1ccc(S(=O)(=O)N2CCCC(C(=O)N3CCCc4ccccc43)C2)cc1 (stereo not drawn) | 0.9 | 20.1 | / | 1.15 | -2.68 | 0.3
COc1ccccc1NC(=O)CC1C(=O)Nc2c1c(=O)n(C)c(=O)n2C (stereo not drawn) | 1 | -0.5 | -0.443 | -0.0722 | -0.0909 | -1.4
CCC(=O)c1ccc(N2CCN(C(=O)COc3ccc(F)cc3)CC2)c(F)c1 | 1.1 | 31.2* | -0.633 | 2.83 | -0.618 | -10.2
CCc1ccc(OCc2ccc(C(=O)NCc3ccccn3)o2)cc1 | 1.5 | 4.9 | 0.554 | 1.47 | -3.88* | -1.7
O=C1CC(O)(c2ccccc2)C(c2ccccc2)=C1c1ccccc1 (stereo not drawn) | / | / | / | 0.0181 | -4.96* | /
CCC(C)NCCOCCOc1ccc(C)cc1Br (stereo not drawn) | 1 | 36.5* | / | -0.17 | 0.733 | -3.8
Cc1cccc(NC(=O)c2cc3n(n2)C(C(F)(F)F)CC(c2ccc4c(c2)OCO4)N3)c1 (stereo not drawn) | 0.9 | 57.8* | -0.872 | 1.39 | -7.29* | 8.7
COc1ccc(C2C(C(=O)c3sc(C)nc3C)=C(O)C(=O)N2CCCn2ccnc2)cc1 (stereo not drawn) | / | / | 0.377 | / | / | /
C/C(CC(=O)Nc1cccc2c1CCCC2)=N\NC(=O)c1ccccc1N | 1.5 | 32.0* | / | 1.11 | -0.62 | 16.5
CCS(=O)CCSc1nc2ccccc2s1 (stereo not drawn) | 1.2 | 14.8 | / | -0.752 | 2.44 | 3.4
Cc1sc(NC(=O)c2cccs2)nc1-c1ccccc1 | 1.1 | 16.0 | -0.3 | -0.0695 | -0.17 | -4.2
O=C(O)CN1CCN(Cc2ccc(F)cc2Cl)C1=O | / | 3.6 | -0.574 | 1.6 | 0.181 | 4.3
N#Cc1c(NC(=O)CCn2cnc3ccccc3c2=O)oc(-c2ccccc2)c1-c1ccccc1 | 1.5 | -0.3 | -0.492 | -0.0495 | -9.43* | 6.7
CC(C)SCc1nc2ccccc2[nH]1 | 1.2 | -3.3 | / | / | / | 17.9
CCCCC1(C)Nc2ccccc2-c2nc3ccccc3n21 (stereo not drawn) | 0.9 | 3.2 | / | 0.44 | -4.9* | 6.4
CCn1c(N)c(C(=O)NC)sc1=S | 1 | 0.9 | 0.0919 | -0.994 | 0.153 | 0.8
CC(C)CCOC(=O)/C(=C/c1ccco1)NC(=O)/C=C/c1ccccc1 | 0.9 | 10.6 | / | 0.22 | -5.78* | 0.2
